Data on 61 compounds can be found in PubChem BioAssay AID1321 (The Scripps Research Institute Molecular Screening Center, 2008).

Among all 220,000 compounds or so, about 2,600 (1.2%) were called active. Many of the other results were omitted from the sample, so actives are more common in it than they were. Values without a mark were called inactive.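 How the source made its calls: active means activation above the mean of all tested compounds plus 3 SD, set per screening run (cut at about 8.8% in these data); inactive means the rest.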

The target of this assay is Wee1-like protein kinase (Homo sapiens) (UniProt P30291). Description: compounds stabilizing Wee1-luciferase fusion – cell-based, HeLa, Wee1K328M-luciferase, luminescence, primary screen (AID 1321).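 Further: cells exposed to compound for 20 h before luminescence read; 0% = DMSO alone and 100% = MG132 at 30 µM.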 The following applies: HeLa Luc-Wee1K328M stability, at 5 µM, hits give high values, 100% = proteasome inhibitor MG132 effect.
In the case of `COc1ccccc1OCCOc1ccc(/C=N/n2cnnc2)cc1`, the reporter increase is 3.34%.
On to `COc1ccc(CCNC(=O)COC(=O)C2CCCCC2)cc1`, for which the reporter increase was -1.3%.
For `CC(=O)NCC(O)c1ccc([N+](=O)[O-])cc1` (stereo unspecified), the reporter increase was -2.38%.
As for `Cc1ccc(Nc2nnc(SCc3ccccc3)s2)cc1`, the figure is 0.21%.
For `COc1ccc(NC(=S)NCCNC(C)=O)cc1`, the reporter increase is 0.16%.
Regarding `NC(=O)c1ccc(-c2csnn2)cc1`, the reporter increase is -2.32%.
For `CC(=O)N(CCCN(C)C)c1nc2ccc(C)cc2s1`, the reporter increase is 1.87%.
The figure for `Cc1cccc(OCC(=O)NC(=S)Nc2ccccc2N2CCOCC2)c1` is 0.28%; for `CCOC(=O)C1CCN(c2c(Nc3cc(C)cc(C)c3)c(=O)c2=O)CC1` it is -2.25%; for `COc1ccc(-n2ncc3c(N4CCc5ccccc54)ncnc32)cc1` it is 8.86% (active).
With `O=C(Nc1ccc2c(c1)OCCO2)c1ccoc1`, the reporter increase was 2.96%.
In the case of `O=C(CNC(=O)c1cc2c(s1)CCC2)Nc1ccccc1Br`, the reporter increase is 5.95%.
As to `COc1ccc(CN(Cc2ccc(OC)cc2)C(=O)c2cccs2)cc1`, the reporter increase was 1.79%.
As for `COc1ccc(CC(=O)N/N=C(\C)c2ccccn2)cc1`, the figure is 3.82%.
For `CC(=O)N(OCc1ccc(OC(C)C)c(Cl)c1)C(C)=O`, the reporter increase is 2.11%.
On to `C#CCNc1ccc(C(=O)OCC)cc1`, for which the reporter increase is -0.22%.
As for `CCN(CC)CCNC(=O)c1ccc(NC(=O)c2c(F)cccc2Cl)cc1`, the reporter increase is 1.18%.
As for `Nc1ccccc1SC(C[N+](=O)[O-])c1ccccc1` (stereo unspecified), the figure is -0.08%.
As for `CC(=O)Nc1ccc(-c2csc(NC=C3C(=O)OC(C)(C)OC3=O)n2)cc1`, the reporter increase is 0.77%.
Take `COC(=O)c1ccccc1NS(=O)(=O)c1ccc2[nH]c(=O)[nH]c2c1`: the reporter increase is -1.86%.
For the compound `O=C(Cc1ccc(F)cc1)NC1CCCC1`, the reporter increase was -1.42%.
Take `COC(=O)c1c(C)oc(C)c1S(=O)(=O)Nc1ccc(C(C)C)cc1`: the reporter increase was -0.82%.
On to `COc1ccc(OCC(=O)OCC(=O)Nc2ccc(S(=O)(=O)N3CCCCC3)cc2)cc1`, for which the reporter increase is -0.17%.
Take `C/C(=N\NC(=S)Nc1ccc(C)cc1)c1cc2ccccc2o1`: the reporter increase is 5.15%.
As to `CCOc1ccccc1NC(=O)C1CCN(S(=O)(=O)c2c(C)nn(C)c2C)CC1`, the reporter increase is -1.78%.
Regarding `CCN(CC)C(=O)CSC(Nc1cccc(F)c1)=C(C#N)C#N`, the reporter increase was -3.44%.
Turning to `c1ccc(-n2cccc2)c(N2CCCCC2)c1`, the reporter increase is 3.42%.
In the case of `CCc1ccccc1NC(=O)CSc1nnc(CCNC(=O)OC(C)(C)C)o1`, the reporter increase was 5.87%.
As for `CCN1/C(=C/C(=S)Nc2ccccc2)Sc2ccccc21`, the reporter increase was 11.6% (active).
Regarding `O=C(Nc1ccc(F)cc1)c1cc2c(s1)CCCC2`, the reporter increase was 16.5% (active).
Consider `Nc1nc(Nc2ccccc2)nc(NCCO)c1[N+](=O)[O-]`, for which the reporter increase is -3.26%.
In the case of `COc1ccc(NC(=O)/C(Cl)=C(/Cl)S(=O)Cc2ccc(C)cc2)cn1` (stereo unspecified), the reporter increase is 11% (active).
`O=c1c2ccccc2nc(CSc2nnnn2-c2ccccc2)n1-c1ccccc1`: the reporter increase is 5.88%.
In the case of `O=S(=O)(c1ccccc1)N1CN(Cc2ccc(F)cc2)c2nc3ccccc3nc21`, the reporter increase was 2.39%.
For `Cn1c(=O)n(C)c2cc(NS(=O)(=O)c3ccc(F)cc3)ccc21`, the reporter increase is 12.5% (active).
As for `O=C(COC(=O)c1ccc(S(=O)(=O)Nc2ccccc2)cc1)NCC1CCCO1` (stereo unspecified), the figure is -1.62%.
For `Cn1nnnc1SCC(=O)N1CCN(Cc2ccccc2)CC1`, the reporter increase was 1.62%.
With `Cc1ccc2c(Cl)c(C(=O)NCCCn3ccnc3)sc2c1`, the reporter increase was 18.1% (active).
On to `Cc1ccc(NC(=O)OCCNC(=O)c2ccncc2)cc1`, for which the reporter increase was 14.4% (active).
`Cn1ncc(Br)c1C(=O)NCc1cccs1`: the reporter increase is 20.9% (active).
As for `CCCCCOC(=O)NCCOC(=O)Nc1ccc(C(=O)OCC)cc1`, the figure is 3.09%; as for `CCCCOC(=O)c1ccc(NC(c2ccc(C)cc2)P(=O)(OC)OC)cc1` (stereo unspecified), 8.49%.
Turning to `CCOC(=O)c1sc(/N=C/C2=C(O)CC(C)(C)CC2=O)c(C(=O)OCC)c1C`, the reporter increase was 0.6%.
On to `O=c1ccnc(Nc2ccc(Cl)cc2)[nH]1`, for which the reporter increase was 1.16%.
For `COc1cc(OC)cc(C(=O)NC(=S)N2CCN(c3ccc(C(F)(F)F)cc3[N+](=O)[O-])CC2)c1`, the reporter increase was 12.2% (active).
As for `COc1ccc(-c2nn(C)c(=O)c3ccccc23)cc1CNC(=O)C1CCCCC1`, the figure is 0.26%; as for `COC(=O)c1sc(NC(=S)NC(=O)c2ccc(C)cc2)nc1C`, -0.57%.
In the case of `NC(=O)Cc1ccc2c(c1)[nH]c1ccccc12`, the reporter increase was 0.52%.
Regarding `CSc1nc2sc3c(c2c(=O)[nH]1)CCc1ccccc1-3`, the reporter increase was -0.01%.
Regarding `Cc1ccccc1OCC(=O)Nc1ccc(N2CCN(C(=O)C(C)C)CC2)c(Cl)c1`, the reporter increase was -0.59%.
As for `CCCCOC(=O)CCCc1ccc([N+](=O)[O-])cc1[N+](=O)[O-]`, the figure is 12.8% (active); as for `COc1cc2[nH]c(=S)n(Cc3ccc(C)o3)c(=O)c2cc1OC`, 3.12%; as for `Cc1cc(CO)nn1-c1ccc([N+](=O)[O-])cc1`, -1.77%.
As for `C/C(=N\Nc1cccc(C(=O)O)c1)c1ccc2c(c1)Nc1ccccc1S2`, the figure is 2.58%; as for `CN(C)CCCCCN(C)Cc1cc2ccccc2o1`, 9.64% (active); as for `Cc1ccc(S(=O)(=O)/N=C(/Nc2ccc3[nH]c(=O)[nH]c3c2)c2ccccc2)cc1`, -1.22%.
As for `CCNc1nc(Oc2ccc(C(=O)OC)cc2)nc(N2CCOCC2)n1`, the reporter increase was 1.78%.
For `O=S(=O)(Cc1noc(-c2ccc(OC(F)(F)F)cc2)n1)c1ccc(F)cc1`, the reporter increase was 4.61%.
On to `O=C(O)c1ccc(/C=N/Nc2nc(N3CCCCC3)nc(N3CCCCC3)n2)cc1`, for which the reporter increase was -2.82%.
On to `COCCCNC(=O)c1c(F)c(F)c(F)c(F)c1F`, for which the reporter increase was 9.02% (active).
On to `CC(C)(C)C(=O)Cn1c(NCCO)nc2ccccc21`, for which the reporter increase is -0.8%.
